The supplement of paper PMC10849652
Of roughly 8,800 targets only a part is listed; those with a hit were picked by preference. About 0.5% of all pairs of compound and target were hits. Unmarked numbers belong to inactive results.

Assays:
Test in all cases: log2 fold change, soluble protein after heating vs DMSO (PISA); higher = thermal stabilisation; K562 lysate, 10 uM; active = over 0.2 and 3.5 SD of the protein, either way, in both replicates (recomputed)
[1] = compound: C=CC(=O)N1CCC[C@@H](n2nc(-c3ccc(Oc4ccccc4)cc3)c3c(N)ncnc32)C1 [ibrutinib]
Method in brief: (§1)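 Following dounce homogenisation of K562 pellets in PBS pH 7.4 with 1 mM MgCl2, crude extract at 1 mg/mL protein was incubated for 30 min with 10 μM compound. Aliquots were then heated for 3 min over 48°C-58°C and pooled, NP-40 was added to 0.5% at 4°C, and soluble protein was recovered as the supernatant at 21,000xg for 90 min. Channel-sum-equalised TMTpro 16plex LC-MS/MS quantified this protein. Each value, from duplicates, is a log-two fold change in thermal stability relative to solvent controls.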

[2] = compound: CC(C)(C)Cn1c(N)nc2ccc(-c3[nH]c(C(C)(C)C)nc3-c3ccc(F)cc3)nc21 [ralimetinib]
Method in brief: as §1

[3] = compound: CC(C)(O)CC(=O)NCCn1ccc2ncnc(Nc3ccc(Oc4cccc(C(F)(F)F)c4)c(Cl)c3)c21
Method in brief: as §1

[4] = compound: CC(C)C1=C2N=C(C=C(N2N=C1)NCC3=CC=CC=C3)NCCCCCCN
Method in brief: as §1

[5] = compound: CC1=C(C=C(C=C1)NC(=O)C2=CC(=CC=C2)C(C)(C)C#N)NC3=CC4=C(C=C3)N=CN(C4=O)C
Method in brief: as §1

[6] = compound: CC1=C(C=C(C=C1)NC(=O)C2=CC(=CC=C2)N(C)C)NC(=O)C3=CC=C(C=C3)O
Method in brief: as §1

[7] = compound: CCCS(=O)(=O)Nc1ccc(F)c(C(=O)c2c[nH]c3ncc(-c4ccc(Cl)cc4)cc23)c1F [vemurafenib]
Method in brief: as §1

[8] = compound: CCN(CCCOc1ccc2c(Nc3cc(CC(=O)Nc4cccc(F)c4)[nH]n3)ncnc2c1)CCOP(=O)(O)O [barasertib]
Method in brief: as §1

[9] = compound: CCn1c(C(=O)N(C2CC2)C2CC2)cc2c3c(ncn3C)c(Nc3cc(C)n(C)n3)nc21
Method in brief: as §1

[10] = compound: CCn1cc(-c2ccnc3[nH]c(-c4cccc(CN(C)C)c4)cc23)c(-c2ccc(NC(=O)N(C)C)cc2)n1
Method in brief: as §1

[11] = compound: CN1CCC(CNc2ccc3ncc(-c4cccc(OC(F)(F)F)c4)n3n2)CC1
Method in brief: as §1

[12] = compound: CN1CCN(c2nc(C3=C(c4c[nH]c5ccccc45)C(=O)NC3=O)c3ccccc3n2)CC1 [sotrastaurin]
Method in brief: as §1

[13] = compound: CC(=O)c1cnc2ccc(-c3cc(Cl)c(O)c(Cl)c3)nc2c1N[C@H]1CC[C@H](CN(C)C)CC1
Method in brief: as §1

[14] = compound: CC1=C(C(CC(=O)N1)C2=CC=C(C=C2)C(F)(F)F)C(=O)NC3=C(C=C4C(=C3)C=NN4)F
Method in brief: as §1

[15] = compound: CC1=C(C2=C(C=C1)C(=O)C3=CC=CC=C3N2CCCN)C
Method in brief: as §1

[16] = compound: CC1=CC=C(C=C1)SC2=C3C=C(SC3=CN=C2)C(=O)N
Method in brief: as §1

[17] = compound: CCCS(=O)(=O)Nc1ccc(F)c(C(=O)c2c[nH]c3ncc(Cl)cc23)c1F
Method in brief: as §1

[18] = compound: CC[C@@H]1C(=O)N(C)c2cnc(Nc3ccc(C(=O)NC4CCN(C)CC4)cc3OC)nc2N1C1CCCC1
Method in brief: as §1

[19] = compound: CC[C@@H]1C(=O)N(C)c2cnc(Nc3ccc(C(=O)N[C@H]4CC[C@H](N5CCN(CC6CC6)CC5)CC4)cc3OC)nc2N1C(C)C [volasertib]
Method in brief: as §1

[20] = compound: CN1CCN(CCOc2cc(OC3CCOCC3)c3c(Nc4c(Cl)ccc5c4OCO5)ncnc3c2)CC1 [saracatinib]
Method in brief: as §1

UniProt Q07866, sequence (Q07866 whole entry, looked up): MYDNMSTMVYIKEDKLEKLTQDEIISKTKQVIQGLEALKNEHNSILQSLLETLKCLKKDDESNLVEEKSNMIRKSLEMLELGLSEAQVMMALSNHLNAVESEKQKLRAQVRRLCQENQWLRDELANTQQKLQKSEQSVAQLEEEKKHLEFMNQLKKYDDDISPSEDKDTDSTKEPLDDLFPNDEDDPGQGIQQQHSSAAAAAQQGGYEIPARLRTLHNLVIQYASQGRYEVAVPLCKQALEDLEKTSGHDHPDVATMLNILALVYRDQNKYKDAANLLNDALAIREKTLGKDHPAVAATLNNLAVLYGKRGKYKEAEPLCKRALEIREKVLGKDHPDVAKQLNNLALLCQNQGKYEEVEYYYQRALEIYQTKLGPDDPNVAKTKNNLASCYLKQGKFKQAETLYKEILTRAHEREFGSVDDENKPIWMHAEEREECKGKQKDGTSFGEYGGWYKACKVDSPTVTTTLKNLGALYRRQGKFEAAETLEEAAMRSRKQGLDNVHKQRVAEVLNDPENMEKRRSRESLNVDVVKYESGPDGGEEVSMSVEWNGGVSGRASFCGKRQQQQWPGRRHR
UniProt P01116, sequence (P01116 whole entry, looked up): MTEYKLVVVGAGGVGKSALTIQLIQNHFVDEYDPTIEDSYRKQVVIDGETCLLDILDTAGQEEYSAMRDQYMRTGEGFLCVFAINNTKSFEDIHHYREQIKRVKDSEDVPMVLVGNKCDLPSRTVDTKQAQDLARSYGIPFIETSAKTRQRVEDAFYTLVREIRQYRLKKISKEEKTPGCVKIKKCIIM
UniProt Q00987, sequence (Q00987 whole entry, looked up): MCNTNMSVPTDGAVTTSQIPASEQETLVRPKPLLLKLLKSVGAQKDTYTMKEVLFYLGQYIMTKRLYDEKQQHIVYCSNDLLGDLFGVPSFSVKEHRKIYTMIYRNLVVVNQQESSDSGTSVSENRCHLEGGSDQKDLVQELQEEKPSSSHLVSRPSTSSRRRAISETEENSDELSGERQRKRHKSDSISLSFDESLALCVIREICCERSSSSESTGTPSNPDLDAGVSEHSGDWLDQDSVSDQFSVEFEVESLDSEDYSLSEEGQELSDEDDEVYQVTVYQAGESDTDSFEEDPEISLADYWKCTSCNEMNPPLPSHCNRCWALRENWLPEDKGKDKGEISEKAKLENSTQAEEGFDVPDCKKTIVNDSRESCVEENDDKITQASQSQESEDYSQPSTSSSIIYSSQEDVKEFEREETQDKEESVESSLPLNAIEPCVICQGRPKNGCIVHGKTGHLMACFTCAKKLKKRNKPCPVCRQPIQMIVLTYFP
UniProt Q8TC05, sequence (Q8TC05 whole entry, looked up): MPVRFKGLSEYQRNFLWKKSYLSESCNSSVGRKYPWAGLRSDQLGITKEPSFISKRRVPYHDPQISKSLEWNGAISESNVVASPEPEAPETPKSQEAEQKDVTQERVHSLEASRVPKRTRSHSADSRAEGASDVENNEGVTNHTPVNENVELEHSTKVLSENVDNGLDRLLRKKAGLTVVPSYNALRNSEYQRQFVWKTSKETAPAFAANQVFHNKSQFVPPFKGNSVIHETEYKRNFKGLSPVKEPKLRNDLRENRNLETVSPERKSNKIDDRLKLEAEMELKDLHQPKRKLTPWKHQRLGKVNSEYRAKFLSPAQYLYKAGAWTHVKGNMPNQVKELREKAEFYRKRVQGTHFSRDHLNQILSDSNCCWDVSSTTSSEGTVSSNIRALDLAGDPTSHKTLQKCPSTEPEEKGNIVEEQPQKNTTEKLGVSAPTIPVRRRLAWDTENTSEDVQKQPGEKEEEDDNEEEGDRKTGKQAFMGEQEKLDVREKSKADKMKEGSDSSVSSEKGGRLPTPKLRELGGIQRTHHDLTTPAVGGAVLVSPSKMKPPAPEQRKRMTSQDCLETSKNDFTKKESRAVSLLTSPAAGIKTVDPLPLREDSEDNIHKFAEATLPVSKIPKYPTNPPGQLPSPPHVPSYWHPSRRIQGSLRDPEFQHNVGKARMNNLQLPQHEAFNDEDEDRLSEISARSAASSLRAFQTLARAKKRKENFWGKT
UniProt Q6ZRR7, sequence (Q6ZRR7 whole entry, looked up): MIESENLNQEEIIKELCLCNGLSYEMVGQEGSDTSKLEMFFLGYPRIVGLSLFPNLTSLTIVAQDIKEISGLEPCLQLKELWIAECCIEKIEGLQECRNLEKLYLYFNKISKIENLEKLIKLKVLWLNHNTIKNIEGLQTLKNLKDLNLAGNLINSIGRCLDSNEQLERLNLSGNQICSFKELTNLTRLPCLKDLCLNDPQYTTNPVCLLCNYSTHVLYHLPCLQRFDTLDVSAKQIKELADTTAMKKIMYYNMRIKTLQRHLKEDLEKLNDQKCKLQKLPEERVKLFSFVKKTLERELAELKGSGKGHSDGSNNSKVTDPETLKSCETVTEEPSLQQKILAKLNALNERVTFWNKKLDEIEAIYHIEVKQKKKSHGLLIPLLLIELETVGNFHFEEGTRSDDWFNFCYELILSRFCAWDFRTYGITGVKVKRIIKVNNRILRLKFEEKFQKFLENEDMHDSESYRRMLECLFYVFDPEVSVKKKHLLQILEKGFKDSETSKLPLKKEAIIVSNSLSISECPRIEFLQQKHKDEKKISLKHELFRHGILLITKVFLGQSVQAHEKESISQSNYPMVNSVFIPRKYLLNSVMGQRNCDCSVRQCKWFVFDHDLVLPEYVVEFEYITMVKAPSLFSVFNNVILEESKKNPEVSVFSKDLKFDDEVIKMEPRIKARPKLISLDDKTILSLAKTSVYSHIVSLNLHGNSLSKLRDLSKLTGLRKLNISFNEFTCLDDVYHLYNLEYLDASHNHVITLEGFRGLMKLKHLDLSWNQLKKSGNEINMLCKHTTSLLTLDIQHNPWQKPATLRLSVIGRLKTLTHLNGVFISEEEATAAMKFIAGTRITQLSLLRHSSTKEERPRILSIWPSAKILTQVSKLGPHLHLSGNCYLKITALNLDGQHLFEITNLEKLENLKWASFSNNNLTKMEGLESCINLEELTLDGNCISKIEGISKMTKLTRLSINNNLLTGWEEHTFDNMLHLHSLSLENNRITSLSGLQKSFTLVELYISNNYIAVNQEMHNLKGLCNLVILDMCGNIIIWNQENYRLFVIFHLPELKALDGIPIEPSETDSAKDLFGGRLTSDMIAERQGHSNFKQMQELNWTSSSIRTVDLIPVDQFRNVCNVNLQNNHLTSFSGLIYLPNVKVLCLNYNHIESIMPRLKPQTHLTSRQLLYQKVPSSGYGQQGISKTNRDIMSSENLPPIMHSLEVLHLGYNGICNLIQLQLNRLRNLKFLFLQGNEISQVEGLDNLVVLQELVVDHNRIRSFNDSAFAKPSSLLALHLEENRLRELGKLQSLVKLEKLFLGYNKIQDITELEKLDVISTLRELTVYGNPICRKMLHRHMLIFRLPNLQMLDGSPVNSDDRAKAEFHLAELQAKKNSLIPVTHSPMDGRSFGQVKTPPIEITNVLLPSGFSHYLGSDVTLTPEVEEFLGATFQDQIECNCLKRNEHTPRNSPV
UniProt Q08380, sequence (Q08380 whole entry, looked up): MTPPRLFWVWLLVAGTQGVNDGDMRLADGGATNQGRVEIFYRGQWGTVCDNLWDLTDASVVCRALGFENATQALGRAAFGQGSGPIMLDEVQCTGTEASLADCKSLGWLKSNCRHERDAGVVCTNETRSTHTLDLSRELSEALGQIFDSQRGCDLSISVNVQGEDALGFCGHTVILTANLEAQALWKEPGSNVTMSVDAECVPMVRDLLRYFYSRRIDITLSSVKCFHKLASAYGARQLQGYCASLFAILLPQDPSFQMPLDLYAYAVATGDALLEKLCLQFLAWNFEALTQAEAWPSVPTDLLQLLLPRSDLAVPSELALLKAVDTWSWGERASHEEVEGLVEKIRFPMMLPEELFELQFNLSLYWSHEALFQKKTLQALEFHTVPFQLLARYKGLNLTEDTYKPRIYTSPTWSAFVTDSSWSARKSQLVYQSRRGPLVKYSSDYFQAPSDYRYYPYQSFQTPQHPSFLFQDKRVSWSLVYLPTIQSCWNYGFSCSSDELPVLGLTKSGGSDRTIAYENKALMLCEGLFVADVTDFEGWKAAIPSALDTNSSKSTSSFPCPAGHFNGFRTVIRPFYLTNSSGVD
UniProt Q86Y91, sequence (Q86Y91 whole entry, looked up): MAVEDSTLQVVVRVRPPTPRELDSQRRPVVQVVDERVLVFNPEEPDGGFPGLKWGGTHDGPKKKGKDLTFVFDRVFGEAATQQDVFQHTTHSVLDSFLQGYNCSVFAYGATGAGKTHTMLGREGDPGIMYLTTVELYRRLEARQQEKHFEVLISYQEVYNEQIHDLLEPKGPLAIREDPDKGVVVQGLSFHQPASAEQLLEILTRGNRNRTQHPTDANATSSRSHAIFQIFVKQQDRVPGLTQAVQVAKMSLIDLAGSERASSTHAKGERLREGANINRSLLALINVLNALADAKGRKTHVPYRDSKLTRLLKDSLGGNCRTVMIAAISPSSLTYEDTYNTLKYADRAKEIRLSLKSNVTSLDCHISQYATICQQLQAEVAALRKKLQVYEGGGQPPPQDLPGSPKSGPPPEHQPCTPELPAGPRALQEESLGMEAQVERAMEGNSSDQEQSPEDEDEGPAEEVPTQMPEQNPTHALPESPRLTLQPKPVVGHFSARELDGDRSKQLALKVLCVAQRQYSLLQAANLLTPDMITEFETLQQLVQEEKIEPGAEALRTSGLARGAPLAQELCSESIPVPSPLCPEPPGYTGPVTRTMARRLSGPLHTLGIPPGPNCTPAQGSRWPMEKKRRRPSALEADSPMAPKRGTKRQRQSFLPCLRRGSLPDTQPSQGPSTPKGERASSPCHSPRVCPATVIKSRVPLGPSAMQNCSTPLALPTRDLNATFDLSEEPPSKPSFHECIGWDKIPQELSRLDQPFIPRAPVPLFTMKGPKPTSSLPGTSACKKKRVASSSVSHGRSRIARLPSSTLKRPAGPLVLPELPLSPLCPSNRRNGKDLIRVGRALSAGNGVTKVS
UniProt Q16553, sequence (Q16553 whole entry, looked up): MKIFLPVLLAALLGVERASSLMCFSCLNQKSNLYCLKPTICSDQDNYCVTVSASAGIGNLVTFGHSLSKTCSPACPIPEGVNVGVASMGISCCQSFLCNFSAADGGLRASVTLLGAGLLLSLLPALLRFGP

| Target | log2 fold change [1] | log2 fold change [2] | log2 fold change [3] | log2 fold change [4] | log2 fold change [5] | log2 fold change [6] | log2 fold change [7] | log2 fold change [8] | log2 fold change [9] | log2 fold change [10] | log2 fold change [11] | log2 fold change [12] | log2 fold change [13] | log2 fold change [14] | log2 fold change [15] | log2 fold change [16] | log2 fold change [17] | log2 fold change [18] | log2 fold change [19] | log2 fold change [20] |
| --- | --- | --- | --- | --- | --- | --- | --- | --- | --- | --- | --- | --- | --- | --- | --- | --- | --- | --- | --- | --- |
| MDM2 isoform 11 (UniProt Q00987) | -0.071 | 0.038 | -0.08 | -0.006 | -0.074 | 0.076 | -0.035 | -0.238 | -0.03 | 0.024 | -0.038 | 0.053 | – | – | – | – | – | – | – | – |
| LRPPRC (UniProt H7C3W8) | – | – | – | – | – | – | 0.566 | – | – | – | – | – | – | – | – | – | – | – | – | – |
| MPDZ (UniProt O75970) | – | 0.024 | -0.157 | -0.015 | 0.057 | 0.076 | 0.059 | – | -0.115 | 0.129 | -0.017 | 0.209 | 0.264 | -0.173 | 0.062 | -0.029 | 0.03 | 0 | -0.026 | 0.088 |
| MMS22L (UniProt Q6ZRQ5) | -0.025 | – | – | -0.085 | -0.049 | – | -0.044 | 0.083 | – | 0.077 | -0.083 | 0.012 | 0.049 | 0.007 | -0.042 | 0.007 | 0.013 | -0.182 | -0.119 | 0.092 |
| LRIF1 (UniProt Q5T3J3) | – | -0.09 | -0.055 | 0.089 | -0.031 | 0.046 | 0.213 | – | 0.006 | 0.105 | 0.044 | 0.001 | -0.088 | -0.143 | -0.044 | -0.197 | -0.005 | -0.009 | 0.042 | 0.046 |
| KIF2A isoform 2 (UniProt O00139) | – | – | – | – | – | – | – | – | – | 0.129 | 0.316 | – | – | – | – | – | – | – | – | – |
| MAPKAP1 (UniProt Q9BPZ7) | – | -0.019 | 0 | -0.031 | 0.007 | -0.034 | – | – | 0.005 | – | – | -0.045 | – | -0.103 | 0.061 | – | – | 0.031 | – | 0.057 |
| LY6E (UniProt Q16553) | -0.032 | – | – | – | – | – | 0.068 | -0.02 | – | -1.86 (active) | 0.533 | – | 0.028 | -0.027 | – | -0.042 | 0.026 | -0.055 | 0.022 | – |
| MEGF8 (UniProt Q7Z7M0) | 0 | -0.019 | -0.124 | -0.057 | 0.079 | 0.154 | – | 0.049 | -0.048 | 0.124 | 0.028 | -0.003 | – | – | 0.091 | – | – | 0.076 | – | 0.283 |
| KIF18B (UniProt Q86Y91) | – | – | – | – | 0 | – | – | – | – | – | – | 0.106 | -0.157 | – | -0.022 | -0.121 | 0.017 | 0.221 | -0.046 | 0.04 |
| MDM1 (UniProt Q8TC05) | – | 0.037 | -0.054 | -0.029 | – | -0.019 | 0.024 | – | 0.075 | -1.5 (active) | 0.512 (active) | – | -0.006 | -0.027 | 0.022 | -0.079 | 0.053 | -0.05 | 0.024 | 0.013 |
| KIF26A (UniProt Q9ULI4) | -0.022 | -0.125 | 0.084 | 0.008 | 0.033 | -0.048 | 0.135 | 0 | -0.01 | -0.076 | -0.005 | -0.033 | – | -0.02 | 0.007 | – | – | 0.08 | – | -0.067 |
| LRP1 (UniProt Q07954) | – | – | – | – | 0.378 | – | 0.15 | – | – | – | – | -0.043 | -0.017 | – | – | -0.049 | -0.072 | -0.163 | 0.004 | – |
| KRAS (UniProt P01116) | – | -0.023 | 0.063 | -0.008 | -0.048 | 0.07 | 0.061 | – | -0.053 | -0.278 (active) | 0.06 | 0.012 | 0.006 | -0.037 | 0.018 | -0.058 | 0.019 | 0.019 | 0.063 | 0.066 |
| MAPK3 (UniProt H0YEX6) | – | – | – | – | – | – | – | – | – | – | – | – | – | 0.029 | – | – | – | – | – | – |
| KLC1 isoform 10 (UniProt Q07866) | 0.235 | – | – | -0.129 | – | – | – | 0.238 | – | – | – | – | – | – | – | – | – | 0.152 | – | – |
| LRRC9 (UniProt Q6ZRR7) | – | – | – | – | 0.042 | – | -0.011 | – | – | -0.25 | 0.131 | 0.01 | – | – | – | – | – | -0.022 | – | – |
| LRRIQ1 (UniProt Q96JM4) | – | -0.041 | 0.019 | – | 0.671 (active) | 0.047 | -0.023 | – | -0.015 | – | – | 0.027 | -0.036 | – | – | -0.069 | 0.02 | – | 0.015 | – |
| LGALS3BP (UniProt Q08380) | – | – | – | 0 | -0.009 | – | -0.196 | – | – | 0.168 | 0 | -0.067 | 0.061 | 1.31 | 0.453 | 0 | 0.01 | 0.036 | 0.044 | 0.219 |
| KIFC3 isoform 6 (UniProt Q9BVG8) | 0 | – | – | 0.097 | 0.193 | – | 0.052 | 0.025 | – | 0.284 | 0.256 | 0.028 | – | – | -0.231 | – | – | 0.409 | – | 0.005 |
